Data reported in PubChem BioAssay (NCI).
About 83,000 compounds went through this panel and 20% of them were active in at least one assay; those are over-represented in the sample as a whole.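 The test compound was applied at a single concentration to cells in 96-well plates for 48 hours, and percent growth was recorded.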 Unmarked numbers belong to inactive results. Activity calls are given as the source filed them. How the source made its calls: active means growth percent below 10; inactive means the rest.

How the values were obtained:
Assay in all cases: NCI-60 one-dose screen, 48 h (100 = growth as untreated, 0 = no growth, -100 = all killed)
Conditions in all cases: 10 µM unless noted
NCI-H23 lung = tested on: NCI-H23 lung
NCI-H226 lung = tested on: NCI-H226 lung
NCI-H322M lung = tested on: NCI-H322M lung
HOP-62 NSCLC = tested on: HOP-62 NSCLC
NCI-H460 lung = tested on: NCI-H460 lung
HOP-92 NSCLC = tested on: HOP-92 NSCLC
NCI-H522 lung = tested on: NCI-H522 lung
A549/ATCC NSCLC = tested on: A549/ATCC NSCLC
786-0 renal = tested on: 786-0 renal
COLO 205 colon = tested on: COLO 205 colon
DU-145 prostate = tested on: DU-145 prostate
K-562 leukemia = tested on: K-562 leukemia
MALME-3M melanoma = tested on: MALME-3M melanoma
MDA-MB-231 breast = tested on: MDA-MB-231 breast
RXF 393 renal = tested on: RXF 393 renal
SF-268 CNS = tested on: SF-268 CNS
SF-295 CNS = tested on: SF-295 CNS
SF-539 CNS = tested on: SF-539 CNS
UACC-257 melanoma = tested on: UACC-257 melanoma
M14 melanoma = tested on: M14 melanoma

SMILES: O=c1c2cccc(Cl)c2sc2c(NCCCNCCO)nc3ccccc3c12
- growth (NCI-H23 lung): 52.4%
- growth (NCI-H226 lung): 67.7%
- growth (NCI-H322M lung): 44%
- growth (HOP-62 NSCLC): 39.6%
- growth (NCI-H460 lung): -86.2% (active)
- growth (HOP-92 NSCLC): -0.275% (active)
- growth (NCI-H522 lung): 49.5%
- growth (A549/ATCC NSCLC): 27.5%
- growth (786-0 renal): 45.6%
- growth (COLO 205 colon): -61.4% (active)
- growth (DU-145 prostate): 13.9%
- growth (K-562 leukemia): -48.1% (active)
- growth (MALME-3M melanoma): 77.8%
- growth (MDA-MB-231 breast): -25.3% (active)
- growth (RXF 393 renal): 50.3%
- growth (SF-268 CNS): 42.1%
- growth (SF-295 CNS): 73.9%
- growth (SF-539 CNS): 27.4%
- growth (UACC-257 melanoma): 97%
- growth (M14 melanoma): -72.7% (active)

SMILES: CCOC(=O)c1cn2ncnc(Oc3ccc(NC(=O)NCCN4CCOCC4)c(Cl)c3)c2c1C
- growth (NCI-H23 lung): 99.6%
- growth (NCI-H226 lung): 92.9%
- growth (NCI-H322M lung): 88.7%
- growth (HOP-62 NSCLC): 87.1%
- growth (NCI-H460 lung): 100%
- growth (HOP-92 NSCLC): 91.7%
- growth (NCI-H522 lung): 93.9%
- growth (A549/ATCC NSCLC): 99.2%
- growth (786-0 renal): 102%
- growth (COLO 205 colon): 100%
- growth (DU-145 prostate): 109%
- growth (K-562 leukemia): 98.3%
- growth (MALME-3M melanoma): 91.5%
- growth (MDA-MB-231 breast): 100%
- growth (RXF 393 renal): 94.2%
- growth (SF-268 CNS): 94.9%
- growth (SF-295 CNS): 98.4%
- growth (SF-539 CNS): 95.6%
- growth (UACC-257 melanoma): 95.8%
- growth (M14 melanoma): 91.3%

SMILES: CC(=O)N1CCN(c2ccc(OCC3CO[C@](Cn4ccnc4)(c4ccc(Cl)cc4Cl)O3)cc2)CC1 (stereo not given in full)
- growth (NCI-H23 lung): 78.3%
- growth (NCI-H226 lung): 58.7%
- growth (NCI-H322M lung): 93.6%
- growth (HOP-62 NSCLC): 74.4%
- growth (NCI-H460 lung): 96.4%
- growth (HOP-92 NSCLC): 61.4%
- growth (NCI-H522 lung): 82.4%
- growth (A549/ATCC NSCLC): 85.2%
- growth (786-0 renal): 77.6%
- growth (COLO 205 colon): 86.9%
- growth (DU-145 prostate): 105%
- growth (K-562 leukemia): 56.6%
- growth (MALME-3M melanoma): 77.4%
- growth (MDA-MB-231 breast): 77.5%
- growth (RXF 393 renal): 80.6%
- growth (SF-268 CNS): 96%
- growth (SF-295 CNS): 97.6%
- growth (SF-539 CNS): 91%
- growth (UACC-257 melanoma): 83.7%
- growth (M14 melanoma): 83.8%

SMILES: CNC(C)[C@H]1CCC2C3CCC4C[C@@H](N(C)C(=O)c5ccccc5)CC[C@]4(C)C3CC[C@@]21C (stereo not given in full)
- growth (NCI-H23 lung): 40.9%
- growth (NCI-H226 lung): 80.3%
- growth (NCI-H322M lung): 12.6%
- growth (HOP-62 NSCLC): 38.4%
- growth (NCI-H460 lung): -7.41% (active)
- growth (HOP-92 NSCLC): 19.2%
- growth (NCI-H522 lung): 69.5%
- growth (A549/ATCC NSCLC): 39.9%
- growth (786-0 renal): 40.1%
- growth (COLO 205 colon): -79.3% (active)
- growth (DU-145 prostate): 61.4%
- growth (K-562 leukemia): -2.77% (active)
- growth (MALME-3M melanoma): -42.1% (active)
- growth (MDA-MB-231 breast): -1.29% (active)
- growth (RXF 393 renal): -67% (active)
- growth (SF-268 CNS): -9.75% (active)
- growth (SF-295 CNS): 24.3%
- growth (SF-539 CNS): -61.2% (active)
- growth (UACC-257 melanoma): -12.6% (active)
- growth (M14 melanoma): -36.6% (active)

SMILES: Fc1cc2c(cc1Cl)N(c1ncnc3ccc(-c4cnc5cnccn45)cc13)CC2
- growth (NCI-H23 lung): 83%
- growth (NCI-H226 lung): 92.8%
- growth (NCI-H322M lung): 80.7%
- growth (HOP-62 NSCLC): 78.1%
- growth (NCI-H460 lung): 98.9%
- growth (HOP-92 NSCLC): 87.4%
- growth (NCI-H522 lung): 82.6%
- growth (A549/ATCC NSCLC): 86.8%
- growth (786-0 renal): 81.1%
- growth (COLO 205 colon): 121%
- growth (DU-145 prostate): 74.7%
- growth (K-562 leukemia): 75.2%
- growth (MALME-3M melanoma): 91.3%
- growth (MDA-MB-231 breast): 77.5%
- growth (RXF 393 renal): 62%
- growth (SF-268 CNS): 81%
- growth (SF-295 CNS): 107%
- growth (SF-539 CNS): 84.6%
- growth (UACC-257 melanoma): 109%
- growth (M14 melanoma): 80.2%

SMILES: CSc1ncccc1C(=O)OCC(=O)Nc1oc(C)c2c(C)n[nH]c(=O)c12
- growth (NCI-H23 lung): 99.3%
- growth (NCI-H226 lung): 86.3%
- growth (NCI-H322M lung): 104%
- growth (HOP-62 NSCLC): 105%
- growth (NCI-H460 lung): 108%
- growth (HOP-92 NSCLC): 73.4%
- growth (NCI-H522 lung): 84.2%
- growth (A549/ATCC NSCLC): 103%
- growth (786-0 renal): 91.6%
- growth (COLO 205 colon): 122%
- growth (DU-145 prostate): 103%
- growth (K-562 leukemia): 87.8%
- growth (MALME-3M melanoma): 106%
- growth (MDA-MB-231 breast): 109%
- growth (RXF 393 renal): 92.1%
- growth (SF-268 CNS): 105%
- growth (SF-295 CNS): 95%
- growth (SF-539 CNS): 99.7%
- growth (UACC-257 melanoma): 103%
- growth (M14 melanoma): 110%

SMILES: Oc1ccc(-c2nc3ccc4[nH]ncc4c3c3c2CCCC3)c2cccnc12
- growth (NCI-H23 lung): -7.85% (active)
- growth (NCI-H226 lung): -2.05% (active)
- growth (NCI-H322M lung): 11.3%
- growth (HOP-62 NSCLC): 5.46% (active)
- growth (NCI-H460 lung): -21.7% (active)
- growth (HOP-92 NSCLC): -16.7% (active)
- growth (NCI-H522 lung): 15%
- growth (A549/ATCC NSCLC): -34% (active)
- growth (786-0 renal): 2.06% (active)
- growth (COLO 205 colon): -11.6% (active)
- growth (DU-145 prostate): 11.6%
- growth (K-562 leukemia): 7.23% (active)
- growth (MALME-3M melanoma): -3.69% (active)
- growth (MDA-MB-231 breast): 18.8%
- growth (RXF 393 renal): -9.52% (active)
- growth (SF-268 CNS): 0.245% (active)
- growth (SF-295 CNS): -4.23% (active)
- growth (SF-539 CNS): -1.03% (active)
- growth (UACC-257 melanoma): -20.4% (active)
- growth (M14 melanoma): 3.35% (active)

SMILES: Cc1ccccc1C(=O)NN
- growth (NCI-H23 lung): 104%
- growth (NCI-H226 lung): 113%
- growth (NCI-H322M lung): 90.6%
- growth (HOP-62 NSCLC): 93.3%
- growth (NCI-H460 lung): 115%
- growth (HOP-92 NSCLC): 80.6%
- growth (NCI-H522 lung): 92%
- growth (A549/ATCC NSCLC): 89.2%
- growth (786-0 renal): 112%
- growth (COLO 205 colon): 110%
- growth (DU-145 prostate): 120%
- growth (K-562 leukemia): 104%
- growth (MALME-3M melanoma): 106%
- growth (MDA-MB-231 breast): 126%
- growth (RXF 393 renal): 118%
- growth (SF-268 CNS): 120%
- growth (SF-295 CNS): 106%
- growth (SF-539 CNS): 114%
- growth (UACC-257 melanoma): 103%
- growth (M14 melanoma): 107%
